Data on 40 compounds can be found in PubChem BioAssay.

Potency and affinity values are given separately. Active and inactive are the calls of the source.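 How the source made its calls, unless noted: active means fitted half-maximal concentration within the tested range, moderate curve steepness, significant signal drop, and little compound fluorescence or bead-linkage interference; inactive means the rest.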

Chain of Cell division control protein 42 homolog (Homo sapiens) (P60953 whole entry, looked up): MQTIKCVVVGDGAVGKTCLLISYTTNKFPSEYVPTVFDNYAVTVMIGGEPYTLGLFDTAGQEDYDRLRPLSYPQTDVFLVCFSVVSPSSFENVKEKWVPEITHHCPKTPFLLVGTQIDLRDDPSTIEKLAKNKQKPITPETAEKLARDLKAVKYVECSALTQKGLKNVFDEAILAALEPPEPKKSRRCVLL

The first assay addresses Cell division control protein 42 homolog (Homo sapiens) (UniProt P60953). Briefly: activated mutant Cdc42 GTP-binding inhibitors, dose response, biochemical, multiplex bead flow cytometry, Bodipy-FL-GTP (AID 1333;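 active means fitted half-maximal concentration within the tested dose range, moderate curve steepness, a statistically real signal drop, and little compound fluorescence or tag-binding interference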). As to conditions: bead-based flow cytometry; series mostly up to 100 µM. (Flow cytometry measures light scatter and fluorescence of single cells or particles in a stream.)
In the case of `NC(=O)c1c(NC(=O)c2cnccn2)sc2c1CCCC2`, the call was inactive.
In the case of `COc1ccc(CC(=O)Nc2ccc(S(=O)(=O)NC(C)C)cc2)cc1`, the call was inactive.
Consider `Cc1cccc(CN2C(=O)N/C(=C/c3ccc(C)s3)C2=O)c1`, for which the compound was classed as inactive.
Consider `COc1ccc(S(=O)(=O)N2CCOCC2)cc1C(=O)Nc1nc2ccccc2s1`, for which the call was inactive.
With `Cc1n[nH]c(=S)c2nn(-c3cccc(Cl)c3)c(C)c12`, the compound was classed as inactive.
Consider `O=C(O)c1ccc(CNCc2ccc(F)cc2)cc1`, for which the compound was called inactive.
With `CCOc1ccc(NC(=S)N=Nc2c(O)[nH]c3ccccc23)cc1`, the call was inactive.
For the compound `COc1cccc(Nc2c(F)c(F)c(F)c(F)c2C(=O)O)c1`, the call was inactive.
On to `Oc1c(C(c2ccccn2)N2CCOCC2)ccc2cccnc12` (stereo not given), for which the call was inactive.
`COc1ccc2c(c1)c(C(=O)O)cn2CCOc1ccccc1C`: the outcome was inactive.
`Cc1cccc(C)c1CCNc1ncccc1C(=O)O`: the call was inactive.
Take `Cc1[nH]c2ccccc2c1C(=O)CNc1nccs1`: the compound was called inactive.
Turning to `CCCCCCCCCCCC(=O)c1c(O)cccc1O`, the compound was classed as inactive.
Consider `CCOc1ccc(-n2c(C)nc3cc(C(=O)NCc4ccc5c(c4)OCO5)ccc32)cc1`, for which the compound was classed as inactive.
In the case of `COc1ccc(S(=O)(=O)N2CCN(CC(=O)Nc3cc(C(F)(F)F)ccc3Cl)CC2)cc1`, the compound was called inactive.
As for `COc1cc(/C=N\NC(=O)CNC(=O)C2COc3ccccc3O2)ccc1O` (stereo not given), the compound was called inactive.
`Cc1cc(C)cc(Nc2cc(C(=O)O)c3ccccc3n2)c1`: the outcome was inactive.
`Cc1sc2nc3c4ccccc4c(NCc4ccco4)nn3c(=O)c2c1C`: the call was inactive.
For `COc1ccccc1Nc1nc(-c2c(C)nc3ncccn23)cs1`, the outcome was inactive.
`O=C(O)c1cc(C(=O)O)cc(-c2ccc(/C=c3/sc4nc5ccccc5n4c3=O)o2)c1`: the result was inactive.
Still for that read-out and setting: then `CC(=O)Nc1cccc(C#CC(=O)c2ccc([N+](=O)[O-])cc2)c1`, with “inactive”; and `CC(C)c1nc2oc3c(=O)[nH]cnc3c2c2c1CCC2`, with “inactive”; and `OCCC1CN(Cc2ccccc2O)CCN1CCc1ccccc1` (stereo not given), with “inactive”.
The same measure, in the same setting: then `Cc1ccccc1-n1c(SCc2c(C)noc2C)nnc1-c1cccnc1`, with “inactive”; and `COc1ccc(C2=Nn3c(nnc3-c3ccccn3)SC2)cc1OC`, with “inactive”.
For `C/C(=N\NC(=O)c1ccc(Cl)c(S(=O)(=O)Nc2ccccc2Cl)c1)c1ccncc1`, the compound was classed as inactive.
In the case of `O=S(=O)(CC(CN1CCOCC1)N1CCOCC1)c1ccccc1` (stereo not given), the outcome was inactive.
As for `COc1cc(CCNc2ccc3nnc(-c4ccccc4)n3n2)cc(OC)c1OC`, the outcome was inactive.
Turning to `COc1ccc(N(CC(=O)Nc2cccc(C)c2C)S(=O)(=O)c2c(C)n[nH]c2C)cc1`, the call was inactive.
Turning to `COc1ccc(-c2nn3c(-c4ccccn4)nnc3s2)cc1OC`, the result was inactive.
On the same count and under the same terms, the value for `O=C(O)C1=C[C@H](c2ccc(C(F)(F)F)cc2)C[C@H](OCc2ccc(CO)cc2)O1` was “inactive”.
Regarding `N#CCc1c(C#N)c(N)nc(N2CCN(C=O)CC2)c1C#N`, the outcome was inactive.
For `Cc1ccc(Nc2cc(C(=O)O)c3ccccc3n2)cc1C`, the compound was classed as inactive.
Consider `Cc1ccc(C2=NN(S(=O)(=O)c3ccccc3)C(c3ccccc3O)C2)cc1` (stereo not given), for which the call was inactive.
As to `Cc1ccccc1COc1cccc(C)c1C(=O)O`, the outcome was inactive.
Consider `CCn1c(SCC(=O)O)nnc1-c1cc2c(C)nn(-c3ccccc3)c2s1`, for which the outcome was inactive.
As for `CCn1c2ccccc2c2nnc(SCC(=O)NCCOC)nc21`, the compound was called inactive.
In the case of `CCOCCCNc1nc(=S)[nH]c2cc(OC)c(OC)cc12`, the compound was called inactive.
As for `Cc1ccc(-c2c(C(=O)O)c(C(=O)O)c3n2CCC3)cc1`, the compound was called inactive.
As to `Clc1ccc(CN(Cc2ccc(Cl)cc2)c2nn[nH]n2)cc1`, the compound was classed as inactive.

The next assay shares this target. Briefly: wildtype Cdc42 GTP-binding inhibitors, dose response, biochemical, multiplex bead flow cytometry, Bodipy-FL-GTP (AID 1334). As to conditions: bead-based flow cytometry, Bodipy-FL-GTP binding to GST-Cdc42; at 100 µM (top of the series) unless noted.
`NC(=O)c1c(NC(=O)c2cnccn2)sc2c1CCCC2`: the fluorescence, percent of control (lower = inhibition) came out at 94.1%.
For the compound `COc1ccc(CC(=O)Nc2ccc(S(=O)(=O)NC(C)C)cc2)cc1`, the fluorescence, percent of control (lower = inhibition) is 51.9%.
For `Cc1cccc(CN2C(=O)N/C(=C/c3ccc(C)s3)C2=O)c1`, the fluorescence, percent of control (lower = inhibition) was determined as 72%.
In the case of `COc1ccc(S(=O)(=O)N2CCOCC2)cc1C(=O)Nc1nc2ccccc2s1`, the fluorescence, percent of control (lower = inhibition) was found to be 46.1%.
`Cc1n[nH]c(=S)c2nn(-c3cccc(Cl)c3)c(C)c12`: the fluorescence, percent of control (lower = inhibition) came to 55.8%.
As for `O=C(O)c1ccc(CNCc2ccc(F)cc2)cc1`, the fluorescence, percent of control (lower = inhibition) came to 43.1%.
`CCOc1ccc(NC(=S)N=Nc2c(O)[nH]c3ccccc23)cc1`: the fluorescence, percent of control (lower = inhibition) was 35.5%.
On to `COc1cccc(Nc2c(F)c(F)c(F)c(F)c2C(=O)O)c1`, for which the fluorescence, percent of control (lower = inhibition) worked out at 53.4%.
With `Oc1c(C(c2ccccn2)N2CCOCC2)ccc2cccnc12` (stereo not given), the fluorescence, percent of control (lower = inhibition) was determined as 55.1%.
In the case of `COc1ccc2c(c1)c(C(=O)O)cn2CCOc1ccccc1C`, the fluorescence, percent of control (lower = inhibition) was 61.2%.
For the compound `Cc1cccc(C)c1CCNc1ncccc1C(=O)O`, the fluorescence, percent of control (lower = inhibition) came to 76.7%.
`Cc1[nH]c2ccccc2c1C(=O)CNc1nccs1`: the fluorescence, percent of control (lower = inhibition) was determined as 50.6%.
Take `CCCCCCCCCCCC(=O)c1c(O)cccc1O`: the fluorescence, percent of control (lower = inhibition) was 28.4%.
As to `CCOc1ccc(-n2c(C)nc3cc(C(=O)NCc4ccc5c(c4)OCO5)ccc32)cc1`, the fluorescence, percent of control (lower = inhibition) stood at 41.7%.
As to `COc1ccc(S(=O)(=O)N2CCN(CC(=O)Nc3cc(C(F)(F)F)ccc3Cl)CC2)cc1`, the fluorescence, percent of control (lower = inhibition) amounted to 84.2%.
The same measure, in the same setting: then `COc1cc(/C=N\NC(=O)CNC(=O)C2COc3ccccc3O2)ccc1O` (stereo not given), with 51.5%; and `Cc1cc(C)cc(Nc2cc(C(=O)O)c3ccccc3n2)c1`, with 58.9%.
For `Cc1sc2nc3c4ccccc4c(NCc4ccco4)nn3c(=O)c2c1C`, the fluorescence, percent of control (lower = inhibition) worked out at 94%.
On to `COc1ccccc1Nc1nc(-c2c(C)nc3ncccn23)cs1`, for which the fluorescence, percent of control (lower = inhibition) was 26.5%.
With `O=C(O)c1cc(C(=O)O)cc(-c2ccc(/C=c3/sc4nc5ccccc5n4c3=O)o2)c1`, the fluorescence, percent of control (lower = inhibition) turned out to be 30%.
The same measure, in the same setting: the value for `CC(=O)Nc1cccc(C#CC(=O)c2ccc([N+](=O)[O-])cc2)c1` was 39.8%.
On the same count and under the same terms, then `CC(C)c1nc2oc3c(=O)[nH]cnc3c2c2c1CCC2`, with 80%; and `OCCC1CN(Cc2ccccc2O)CCN1CCc1ccccc1` (stereo not given), with 34.2%.
On the same count and under the same terms, the value for `Cc1ccccc1-n1c(SCc2c(C)noc2C)nnc1-c1cccnc1` was 104%; that for `COc1ccc(C2=Nn3c(nnc3-c3ccccn3)SC2)cc1OC` was 34%.
Regarding `C/C(=N\NC(=O)c1ccc(Cl)c(S(=O)(=O)Nc2ccccc2Cl)c1)c1ccncc1`, the fluorescence, percent of control (lower = inhibition) came to 38.1%.
For `O=S(=O)(CC(CN1CCOCC1)N1CCOCC1)c1ccccc1` (stereo not given), the fluorescence, percent of control (lower = inhibition) stood at 43.3%.
For `COc1cc(CCNc2ccc3nnc(-c4ccccc4)n3n2)cc(OC)c1OC`, the fluorescence, percent of control (lower = inhibition) was 34.8%.
In the case of `COc1ccc(N(CC(=O)Nc2cccc(C)c2C)S(=O)(=O)c2c(C)n[nH]c2C)cc1`, the fluorescence, percent of control (lower = inhibition) was found to be 33.4%.
`COc1ccc(-c2nn3c(-c4ccccn4)nnc3s2)cc1OC`: the fluorescence, percent of control (lower = inhibition) was 43%.
Still for that read-out and setting: then `O=C(O)C1=C[C@H](c2ccc(C(F)(F)F)cc2)C[C@H](OCc2ccc(CO)cc2)O1`, with 30.2%; and `N#CCc1c(C#N)c(N)nc(N2CCN(C=O)CC2)c1C#N`, with 33.7%; and `Cc1ccc(Nc2cc(C(=O)O)c3ccccc3n2)cc1C`, with 60.9%.
With `Cc1ccc(C2=NN(S(=O)(=O)c3ccccc3)C(c3ccccc3O)C2)cc1` (stereo not given), the fluorescence, percent of control (lower = inhibition) amounted to 50.2%.
Consider `Cc1ccccc1COc1cccc(C)c1C(=O)O`, for which the fluorescence, percent of control (lower = inhibition) was determined as 58%.
As to `CCn1c(SCC(=O)O)nnc1-c1cc2c(C)nn(-c3ccccc3)c2s1`, the fluorescence, percent of control (lower = inhibition) stood at 25.1%.
Still for that read-out and setting: then `CCn1c2ccccc2c2nnc(SCC(=O)NCCOC)nc21`, with 50.8%; and `CCOCCCNc1nc(=S)[nH]c2cc(OC)c(OC)cc12`, with 60.4%.
Turning to `Cc1ccc(-c2c(C(=O)O)c(C(=O)O)c3n2CCC3)cc1`, the fluorescence, percent of control (lower = inhibition) amounted to 32.3%.
The same measure, in the same setting: the value for `Clc1ccc(CN(Cc2ccc(Cl)cc2)c2nn[nH]n2)cc1` was 28.2%.
